Compounds with a hit are over-represented: about 12% of the library has one in this group of screens.
JMJD2A Tudor inh: qHTS Assay for Inhibitors of JMJD2A-Tudor Domain | AID 504339, 2011 | AlphaScreen JMJD2A-Tudor / H3K4me3 peptide binding | 390,000 tested, 4.4% active | Potency, µM (titrated, usually from 114 µM), for the others: at the highest dose activity change, negative = inhibition, usual class: inhibitors | Lysine-specific demethylase 4A (Homo sapiens), O75164; note: % is set by controls: 0 for no effect and ±100 for the full control effect; nearly all actives have a fitted effect of over 50% in size
BAZ2B block: qHTS Assay for Inhibitors of BAZ2B; Bromodomain adjacent to zinc finger domain protein 2B (Homo sapiens), Q9UIF8; AlphaScreen BAZ2B-H3K14Ac peptide displacement; Potency, µM (top dose mostly 114 µM), for the others: top-dose activity change, negative = inhibition, most hits filed as inhibitors; 360,000 tested, 4.4% active; AID 504333, 2011; note: % is set by controls: 0 for no effect and ±100 for the full control effect; nearly all actives have a fitted effect of over 60% in size
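Complex of BAZ2B and biotin-H3K14Ac (50 nM apiece) forms over 30 min at RT, then faces library compounds up to 110 uM for another 30 min; AlphaScreen beads added, 20 min dark incubation, luminescence read.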
Sfp PPTase inh: qHTS Assay for Inhibitors of Bacillus subtilis Sfp phosphopantetheinyl transferase (PPTase). Biochemical Sfp PPTase activity, qHTS. 310,000 tested, 3.5% active. 4'-phosphopantetheinyl transferase ffp (Bacillus subtilis), Q9F4F7. Potency, µM, for inactives: largest response in the series, negative = inhibition, usual class: inhibitors. AID 1490, 2009;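 note: the enzyme is Sfp with the accession as filed and its product quenches rhodamine fluorescence; 0% = enzyme reaction without inhibitor and -100% = no enzyme wells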
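Reaction rates are the 30-min fluorescence difference (ex 525, em 598 nm) in wells containing 15 nM Sfp, 5 uM rhodamine-CoA and 12.5 uM BHQ-2-YbbR at pH 7.6 with 10 mM MgCl2.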
G9a block: qHTS Assay for Inhibitors of Histone Lysine Methyltransferase G9a. Potency, µM (highest dose often 102 µM), for the others: at the top dose activity, negative = inhibition, most hits filed as inhibitors. G9a H3K9 monomethylation, AlphaScreen, 2 h. 350,000 tested, 8.8% active; note: % is set by controls: 0 for no effect and ±100 for the full control effect; nearly all actives have a fitted effect of over 75% in size
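Methyltransferase reactions run at room temperature for 2 h (20 nM enzyme, 500 nM biotin-H3K9 peptide, 20 uM SAM) after a 15 min compound preincubation; product detected by AlphaScreen beads and anti-H3K9me1 antibody.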
HP1b binding inh: HTS for Inhibitors of HP1-beta Chromodomain Interactions with Methylated Histone Tails | AlphaScreen HP1-beta / biotin-H3K9me3 peptide binding | Potency, µM (highest dose often 114 µM), without a hit: at the highest dose activity change, negative = inhibition, hits mostly inhibitors | 390,000 tested, 0.56% active | AID 540317, 2011; note: nearly all actives have a fitted effect of over 70% in size
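Compound inhibition of the preformed complex between 50 nM HP1-beta and 50 nM biotinylated H3K9me3 peptide was read by AlphaScreen. Buffer was PBS pH 7.4 with 0.01% Tween-20. Incubations ran 30 min at room temperature, with 10 ug/mL donor/acceptor beads.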
Starred values were filed as active, the others as inactive; ? = inconclusive; . = no result given; [ ] = another dose, or the depositor's remark. Calls come from the whole dose curve; as a rule, active = well fitted curve in the direction sought with a large enough effect; inconclusive = small, poorly fitted or top-dose-only effect, or another doubt; inactive = no such curve, though single readings can be large; an effect the other way counts as inactive or inconclusive. Potency is the fitted concentration of half-maximal effect.

SMILES	JMJD2A Tudor inh	BAZ2B block	Sfp PPTase inh	G9a block	HP1b binding inh
CC(=O)c1c(C)[nH]c(C(=O)Nc2cccc(C)c2C)c1C	-13.4%	0.7%	9.0%	-8.5%	1.9%
CC/C(=C\c1ccc(N(C)C)cc1)c1ccncc1	22.4µM*	.	.	.	?
CC(C)OC(=O)CC1C(=O)NCCN1C(=S)NC(=O)CCc1ccccc1 (configuration not stated)	-6.9%	-1.1%	15.8%	?	48.3%
CCOc1ccccc1-n1nnc(S(=O)(=O)c2ccc(C)cc2)c1N	2.7%	0.7%	.	25.3%[59 µM]	51.7%
CCc1ccc2nc(N(CCCN(C)C)C(=O)c3ccc(S(=O)(=O)N4CCCc5ccccc54)cc3)sc2c1	44.7µM*	?	35.5µM*	39.8µM*	?
COc1cccc(-c2ncc3ccccc3c2COC(=O)c2ccc(C(F)(F)F)cc2)c1	-22.1%	3.1%	.	7.5%[0.501 µM]	139.0%
CC(=O)NC12CC3CC(C1)CC(C(=O)Nc1nc4c(C)cccc4s1)(C3)C2	-27.7%	-23.4%	-10.0%	?	2.9%
CC(C)n1c(C(O)c2ccc3c(c2)OCO3)nc2ccccc21 (configuration not stated)	-30.1%	-31.8%	-0.5%	70.8µM*	8.6%
Nc1nc(N)nc(-c2ccc(Cl)cc2)n1	-11.5%	79.4µM*	9.0%	-2.4%	7.0%
O=C1CC(C(=O)N2CCN(S(=O)(=O)c3cccc(F)c3)CC2)CN1Cc1ccccc1Cl (configuration not stated)	-2.8%	-5.5%	.	-10.0%	40.2%
COc1c(N2C[C@@H]3CCCN[C@H]3C2)c(F)cc2c(=O)c(C(=O)O)cn(C3CC3)c12	.	.	12.6%	-9.3%[2.33 µM]	.
COC(=O)c1cc(=O)n(Cc2cccs2)c(=Nc2ccc(F)cc2)s1	-26.4%	?	0.9%	.	-16.1%
COc1ccccc1-c1sc2ccccc2c1-c1ccc(OCCN2CCCCC2)cc1	35.5µM*	.	.	.	?
Cc1ccc(C)c2c1[nH]c1ccccc12	8.8%	4.7%	12.8%	31.1%[59 µM]	37.7%
N[C@@H](CO)c1cn([C@@H](Cc2cc3ccccc3[nH]2)C(=O)N2CCNCC2)nn1	79.4µM*	50.1µM*	9.4%	-5.9%[12.7 µM]	27.2%
COc1cccc(N2CCN(Cc3cccnc3)CC2)c1	3.16µM*	39.8µM*	-23.8%	14.1µM*	56.2µM*
Cn1c(N/N=C/c2c[nH]c3ccccc23)nc2ccccc21	50.1µM*	31.6µM*	-24.8%	?	-37.0%
c1ccc2c(-c3nc(-c4ccncc4)no3)cccc2c1	7.6%	74.5%	10µM*	29.2%[12.7 µM]	127.7%
CCCCOc1ccc(C(=O)CCN2CCOCC2)cc1	-18.0%[57.1 µM]	-0.1%	?	22.4µM*	20.3%
COc1ccc2[nH]c(C(=O)NCCCn3ccnc3)cc2c1	-12.5%	-28.3%	2.7%	50.1µM*	17.5%
COc1ccc(C(=O)CSc2nnc(CCc3ccccc3)n2-c2ccccc2)cc1	56.2µM*	-0.9%	-17.7%	39.8µM*	17.1%
O=C(CSc1n[nH]c(-c2ccccn2)n1)Nc1ccccc1	3.98µM*	?	-19.4%	.	46.8%
COC(=O)[C@@H]1CC[C@H](C)[C@@H](c2ccc(C)cc2)N1C(=O)c1ccc(/C=N\OC[C@@H](C)[C@H](OCc2ccccc2)C(C)C)cc1	.	.	-20.3%	.	.
CCOC(=O)c1ccc(NS(=O)(=O)c2ccc3c(c2)CCN3C(=O)CC)cc1	-15.8%	-14.3%	.	?	10.2%
c1cncc(-c2cc(NCc3cccs3)ncn2)c1	.	.	-25.6%	1.9%[0.501 µM]	.
SMILES	JMJD2A Tudor inh	BAZ2B block	Sfp PPTase inh	G9a block	HP1b binding inh
Cc1cc(C)c(OCCCCN(C)Cc2ccccc2)c(C)c1	7.08µM*	?	?	1.26µM*	?
CN(CC(=O)Nc1cccc(F)c1)C(=O)c1ccc2c(c1)CC(c1ccccc1)OC2=O (configuration not stated)	?	?	.	14.1µM*	-2.0%
CC(C)C[C@@H](C=O)NC(=O)[C@H](CC(C)C)NC(=O)[C@H](CC(C)C)NC(=O)OCc1ccccc1	.	.	-9.1%	8.91µM*	.
COC(C1CCCCC1)C(C)C(OCc1cccc(Br)c1)C(C)CO (configuration not stated)	.	.	-1.3%	.	.
C=CCn1c(SC)nnc1-c1cccc([N+](=O)[O-])c1	-11.5%	9.3%	6.7%	23.5%[59 µM]	32.6%
CCCCSc1nc(O)c(C2OC(=O)c3c2ccc(OC)c3OC)c(=O)n1-c1ccccc1 (configuration not stated)	-22.8%	?	79.4µM*	?	35.7%
C=CCNC(=O)CC1Nc2c3ccccc3nc(=S)n2C1=O (configuration not stated)	0.0%	-21.9%	?	35.5µM*	46.4%
CCN(CC(=O)Nc1c(C(=O)OC)[nH]c2ccc(C)cc12)c1ccc2c(c1)OCO2	44.7µM*	39.8µM*	44.7µM*	35.5µM*	-6.9%
C=CCn1c(COc2ccccc2)nnc1SCc1ccc(C#N)cc1	-9.6%[11.4 µM]	-4.7%	6.4%	-1.5%	-3.2%
CCN(C(=O)COC(=O)c1oc2ccc(OC)cc2c1C)C1CCS(=O)(=O)C1 (configuration not stated)	0.7%	11.7%	.	-41.8%	17.5%
COc1cc(Cl)cc(NC(=O)CCN2CCN(C)CC2)c1	-16.4%	-5.8%	-15.5%	50.1µM*	23.6%
O=C(CN1CCCCC1)Nc1ccc(NC(=O)c2ccccc2Cl)cc1Cl	-19.0%	-4.8%	1.8%	10µM*	7.4%
COc1ccc(CN2CCCC(C(=O)N3CCc4ccccc4C3)C2)cc1OC (configuration not stated)	22.4µM*	89.1µM*	-21.5%	?	-6.5%
Cc1oc(-c2ccc(Cl)cc2)nc1CSc1nc2ncccc2[nH]1	-8.3%	3.6%	.	?	30.8%
CC(C)(C)c1ccc(C(=O)NC(=S)Nc2sc3c(c2C#N)CCC3)cc1	?	-8.7%	?	?	?
COc1ccc(C(=O)CC(=O)c2c(O)cc(OC)cc2OC)cc1	.	.	3.3%	.	.
Cc1oc(C)c2c(=O)ccc3c(c12)OC(N)=C(C#N)C3c1ccccc1Cl (configuration not stated)	-2.7%[11.4 µM]	?	50.1µM*	28.2µM*	-28.3%
CC1(C)CC(=O)C(C=NCCN2CCN(C3CC(=O)N(c4cccc(Br)c4)C3=O)CC2)=C(O)C1 (configuration not stated)	-18.8%	-15.0%	13.7%	70.8µM*	31.6%
CC(C)(C)OC(=O)C[C@@H]1C/C=C\C[C@@H](CC(=O)NCCO)C(=O)NC[C@H](c2ccccc2)OC1=O	-21.6%	.	.	.	26.4%
CC(C)(C)c1cc(CNC2CS(=O)(=O)C[C@@H]2O)cc(C(C)(C)C)c1O (some centres not stated)	-22.6%	?	12.5%	17.8µM*	37.8%
Cc1cc(C)cc(NC(=O)c2cccc(C(=O)Nc3cc(C)cc(C)c3)n2)c1	4.47µM*	?	56.2µM*	?	22.4%
O=C(COc1ccc2oc3c(c2c1)CCCC3)Nc1ccc(Cl)cc1	-5.5%	0.1%	.	-0.9%[59 µM]	21.4%
COc1ccc(N2CCN(CCCNC(=O)c3ccc4nc(Cc5ccccc5)oc4c3)CC2)cc1	31.6µM*	39.8µM*	.	14.1µM*	-33.1%[57 µM]
COc1ccc(NC(=O)COC(=O)CCCC2=NS(=O)(=O)c3ccccc3N2)cc1	-12.8%	-2.7%	11.9%	-5.8%	76.1%
Nc1ccc(S(=O)(=O)c2cccc(N)c2)cc1	-15.4%	-3.1%	8.1%	-1.9%[59 µM]	17.1%
